Experimental findings from PubChem BioAssay AID463188 (University of Pittsburgh Molecular Library Screening Center, 2010) are described below.

A short description of test [1]: Nef-activated Hck kinase blockers, duplicate retest – biochemical, Z-Lyte FRET, 384-well, p-Tyr peptide counterscreen, confirmation (AID 463188). The following applies: Recombinant Hck-YEEI:Nef, Z-Lyte FRET kinase assay; measured here: p-Tyr peptide counterscreen; at 10 µM. In general terms: Counterscreens check selectivity or assay interference.
In test [2] the target is Tyrosine-protein kinase HCK (Homo sapiens) (UniProt P08631). Described as above. The following applies: Recombinant Hck-YEEI:Nef, Z-Lyte FRET kinase assay; at 10 µM; stronger effect = higher value.

The whole screen tested about 1,300 compounds, of which about 360 (28%) were called active.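 Rule for the calls: active = average inhibition of at least 50%, with Z-scores no higher than 3 in both the phospho-tyrosine peptide and fluorescence counterscreens; inactive = the rest.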 Only a sample is shown.

Chain of Tyrosine-protein kinase HCK (Homo sapiens) (P08631 whole entry, looked up): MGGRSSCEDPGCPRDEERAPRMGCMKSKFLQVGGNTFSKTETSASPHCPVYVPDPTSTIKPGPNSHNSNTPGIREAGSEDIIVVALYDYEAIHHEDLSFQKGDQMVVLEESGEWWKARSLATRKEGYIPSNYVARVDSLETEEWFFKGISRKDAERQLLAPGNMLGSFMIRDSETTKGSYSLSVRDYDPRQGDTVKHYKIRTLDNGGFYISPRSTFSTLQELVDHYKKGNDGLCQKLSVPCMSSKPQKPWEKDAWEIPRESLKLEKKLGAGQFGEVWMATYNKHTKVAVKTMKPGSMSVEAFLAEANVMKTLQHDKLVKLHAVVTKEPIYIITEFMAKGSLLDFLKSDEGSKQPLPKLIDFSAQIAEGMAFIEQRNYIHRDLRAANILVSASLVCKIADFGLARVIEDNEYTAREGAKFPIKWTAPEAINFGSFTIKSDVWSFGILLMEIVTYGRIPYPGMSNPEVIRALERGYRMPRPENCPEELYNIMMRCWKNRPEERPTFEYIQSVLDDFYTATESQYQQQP

With `N#Cc1c(-c2cccs2)nc(SCC(=O)c2ccc(Br)cc2)[nH]c1=O`, the z-score in test [1] is -2.14. Also, in test [2], the inhibition was 54.2% (active).
For `CN(C)S(=O)(=O)c1cccc(-c2nn(-c3ccccc3)cc2/C=C2\SC(=S)N(CC(=O)O)C2=O)c1` the same measures were -1.38 and 38.1% (inactive).
As to `COC(=O)C1=CN(Cc2ccc(OC)c(OC)c2)C=C(C(=O)OC)C1c1cccs1`, the inhibition in test [1] is 22.9.
Turning to `CN(CC(=O)Nc1cccc(F)c1)CC(=O)Nc1cccc([N+](=O)[O-])c1`, the z-score in test [1] was -0.0694. In test [2], the inhibition was 62.1% (active).
The corresponding values for `Cc1ccc(-c2cc(C(=O)NCc3cn(C)nc3C)c3cc(Br)ccc3n2)cc1` are -0.98 and 46.1% (inactive).
For `O=C(Nc1ccc(S(=O)(=O)Nc2nccs2)cc1)c1cc(-c2ccncc2)nc2ccccc12` the same measures were -0.658 and 65.3% (active).
The corresponding values for `Cc1ccc(/C=C/C(=O)Nc2ccc([N+](=O)[O-])c(NC(=O)/C=C/c3ccc(C)o3)c2)o1` are -2.13 and 51.4% (active).
Regarding `COc1ccc(N=Cc2c(O)[nH]c3ccccc23)cc1OC`, the z-score in test [1] is 2.53. Besides, in test [2], the inhibition was 67.3% (active).
For `COC/C=C/C1=CC2=CC(=O)C(C)(OC(=O)CCC(=O)OC)C(=O)C2=CO1` (configuration not stated) the same measures were -0.884 and 43.8% (inactive).
For `Oc1c(Cl)cc(Cl)c(Cl)c1Cc1c(O)c(Cl)cc(Cl)c1Cl` the same measures were -1.64 and 12.2% (inactive).
Take `c1ccc(CSc2nnc(-c3ccco3)c(-c3ccco3)n2)cc1`: the z-score in test [1] is 0.442. Also, in test [2], the inhibition is 26.4% (inactive).
The corresponding values for `COc1cccc(CNC(=O)CCC2CCCN(Cc3ccc(OC(F)F)cc3)C2)c1` (configuration not stated) are 0.273 and 13.3% (inactive).
With `Cc1cccn2c(=O)c3cc(C#N)c(=O)n(CCCN4CCOCC4)c3nc12`, the inhibition in test [1] came to 248.
On the same count and under the same terms, the value for `COc1cccc(C(=O)c2cc3ccc(O)cc3oc2=O)c1` was 51.8.
On to `O=C(Cc1ccccc1)Nc1cccc(C(=O)N/N=C/c2ccco2)c1`, for which the z-score in test [1] was -0.994. For the same molecule, the inhibition in test [2] was 30% (inactive).
For `CC(C)n1cnc2c(Nc3cccc(Cl)c3)nc(N(CCO)CCCO)nc21` the same measures were -1.42 and 92.6% (active).
The corresponding values for `O=[N+]([O-])c1cccc(Nc2c3ccccc3nc3ccccc23)c1` are 0.872 and 9.19% (inactive).
`O=[N+]([O-])c1cc(Cl)cc(/C=N/NC(=S)Nc2cc(S(=O)(=O)N3CCOCC3)ccc2Cl)c1O`: the z-score in test [1] turned out to be -0.299. Besides, the inhibition in test [2] is 63.6% (active).
As to `CCn1c(=O)c2cc(C(=O)Nc3cccc(C(C)=O)c3)sc2c2ccccc21`, the z-score in test [1] is 0.522. In addition, the inhibition in test [2] is 30.2% (inactive).
Regarding `O=C(NNC(=O)c1csc(-c2cccnc2)n1)Nc1ccc(Cl)cc1`, the z-score in test [1] is -0.478. For the same molecule, the inhibition in test [2] was 11.4% (inactive).
For the molecule `CCN(CC)c1ccc2cc(C(=O)O)c(=O)oc2c1`, the inhibition in test [1] was 180.
Take `CCCCN(CCCC)CC(O)Cn1c2ccccc2c(=O)c2ccccc21` (configuration not stated): the inhibition in test [1] was determined as 80.9.
In the case of `Cc1cccc(-[n+]2c(-c3cccc(Br)c3)[nH]c3nc4ccccc4nc32)c1`, the z-score in test [1] is -0.694. The inhibition in test [2] was 13.5% (inactive).
For `COC(=O)c1ccc(OCC(O)CN(CCO)CC(O)Cn2ccc3ccccc32)cc1` (configuration not stated) the same measures were 3.64 and -1.67% (inactive).
Regarding `O=C(O)CCn1cc(/C=C/C(=O)c2ccc(Cl)cc2)c(-c2cccc(Br)c2)n1`, the z-score in test [1] is -0.131. Moreover, the inhibition in test [2] was 24.8% (inactive).
As to `CCOc1ccccc1C1C(C(=O)OC)=CN(C)C=C1C(=O)OC`, in test [1], the inhibition was 41.6.
With `COCCCn1c(-c2cccs2)nc2nc3ccccc3nc21`, the inhibition in test [1] is 61.4.
Take `O=C(Nc1ccncc1)c1cc(-c2ccccn2)nc2ccc(Br)cc12`: the z-score in test [1] is 0.0526. For the same molecule, the inhibition in test [2] was 76.4% (active).
For `Cc1ccc(S(=O)(=O)c2c(N)n(C)c3nc4ccccc4nc23)cc1` the same measures were 15.1 and 51.3% (inactive).
The corresponding values for `O=C(CSc1cccc2cccnc12)N/N=C/c1cccnc1` are -0.0644 and 36.9% (inactive).
The corresponding values for `C=C(C)COc1ccc(-c2nc(N)ncc2-c2ccccc2OC)c(O)c1` are -0.555 and 55.8% (active).
For `Cc1cc(OC(=O)c2ccccc2Cl)ccc1N1C(=O)CCC1=O`, in test [1], the z-score was 0.0636. The inhibition in test [2] is 11.5% (inactive).
Consider `CCn1c(=N)c(C(=O)NCCCOC)cc2c(=O)n3cccc(C)c3nc21`, for which, in test [1], the inhibition amounted to 192.
With `Cc1ccc(SC(CC(=O)c2ccc(C(C)(C)C)cc2)C(=O)O)cc1` (configuration not stated), the z-score in test [1] is -0.516. Besides, the inhibition in test [2] is 20.8% (inactive).
Regarding `COC(=O)Cc1cc(=O)oc2c(C)c(O)ccc12`, in test [1], the inhibition came to 94.6.
`Cc1ncc(CC(=O)n2cc(C(=O)c3cc(Cl)ccc3O)cn2)s1`: the z-score in test [1] was -1.16. Besides, the inhibition in test [2] is 75% (active).
The corresponding values for `COc1ccc(C(=O)n2nc(-c3ccc(Cl)cc3)nc2N)cc1OC` are 3.28 and 2.06% (inactive).
For `O=C1Oc2ccccc2C(=O)/C1=C/c1ccccc1O` the same measures were -0.0667 and 30.1% (inactive).
The corresponding values for `CN(C(=O)COC(=O)c1cc(-c2ccco2)nc2ccccc12)C1CCS(=O)(=O)C1` (configuration not stated) are 0.38 and 49.5% (inactive).
As to `O=C(NCc1ccccc1)C1CCCN(c2nc3ccsc3c(=O)s2)C1` (configuration not stated), in test [1], the z-score amounted to 2.05. Further, the inhibition in test [2] is 18.7% (inactive).
For `CCOc1ccc(-c2nc(N)ncc2-c2ccccc2OC)c(O)c1` the same measures were -1.74 and 63.2% (active).
For `CCCn1c(=NC(C)=O)c(C(=O)OCC)cc2c(=O)n3ccccc3nc21` the same measures were 85.9 and 33.1% (inactive).
For `Cc1cc(C)c2nc(-c3cccnc3)cc(C(=O)Nc3ccc(S(=O)(=O)Nc4onc(C)c4C)cc3)c2c1` the same measures were -1.22 and 40.5% (inactive).
In the case of `Cc1cc(/C=N/Nc2ccc([N+](=O)[O-])cn2)c(C)n1-c1cccc(C(=O)O)c1`, the z-score in test [1] was 0.131. Moreover, the inhibition in test [2] was 38.5% (inactive).
The corresponding values for `Clc1ccc2c(c1)C1=C(C(c3ccncc3)O2)C(c2ccc(Br)cc2)n2ncnc2N1` (configuration not stated) are 1.34 and 92.8% (active).
For `OC(c1nnc(-c2ccccc2)o1)c1cccs1` (configuration not stated) the same measures were -1.39 and 19.9% (inactive).
As for `CC(=O)Oc1ccc2c(C)c(CC(C)O)c(=O)oc2c1` (configuration not stated), in test [1], the inhibition came to 122.
For the molecule `CC(C)(C)OC(=O)NCCCCCC(=O)N/N=C/c1coc2ccccc2c1=O`, the z-score in test [1] was -0.798. Further, the inhibition in test [2] is 80.9% (active).
Regarding `Cc1ccc(-n2c(=O)c(C#N)cc3c(=O)n4ccccc4nc32)cc1C`, the inhibition in test [1] was determined as 15.8.
